The source of these data is PubChem BioAssay (EPA / NIEHS).

Calls of active or inactive are those of the source. How the source made its calls: active means hit-call score of the fitted dose curve at least 0.9, where 1 is the maximum; inactive means score below 0.9.

The term AC50 denotes the concentration giving half of the maximal activity seen.

Read-out in this experiment: Phosphatase and tensin (PTEN), PTEN (gene 5728)
The experiment in a line: LTEA_HepaRG_PTEN: Life Technologies and Expression Analysis (LTEA) Assay for Phosphatase and tensin (PTEN) using HepaRG (AID 2283523). As to conditions: mRNA level, 48 h; actives raise or lower the signal. The protocol: LTEA_HepaRG is a cell based, multiplexed-readout assay that uses HepaRG, a human liver cell line, with measurements taken at 48 hours after chemical dosing on a 96-well plate.LTEA_HepaRG_PTEN is one of 102 assay component(s) measured in the LTEA HepaRG cell culture assay. It is a marker of Cell proliferation, survival, death.Data from the assay component LTEA_HepaRG_PTEN was analyzed into 1 endpoint. This assay endpoint, LTEA_HepaRG_PTEN, was analyzed with bidirectional fitting relative to DMSO as the negative control and baseline of activity. Using a type of inducible reporter, measures of mRNA induction for gain or loss-of-signal activity can be used to understand regulation of transcription factor activity. To generalize the intended target to other relatable targets, this assay endpoint is annotated to the phosphatase intended target family, where the subfamily is dual-specific phosphatase.
A total of 1060 chemcials from the ToxCast library were tested in eight-point concentration-response experiments. Cell culture and cytotoxicity assays were conducted at Thermo Fisher Scientific's Custom Services facility (Madison, WI). A single lot of human HepaRG cells (Thermo Fisher Scientific, Frederick, MD) was used for the cell culture experiments. 96-well format collagen type I coated plates of human HepaRG cells were prepared using established methods. Briefly, cryopreserved HepaRG cells were thawed, plated at a density of approximately 100,000 cells/well in HepaRG Thaw, Plate, and General Purpose media (HPRG770, Thermo Fisher Scientific), and incubated for 48 hours. 0.5% DMSO was selected as vehicle control to balance the requisite need of DMSO in HepaRG cultures to maintain differentiation (for example, baseline metabolism, proportions of hepatocytes vs. cholangiocytes), while enabling further hepatic receptor pathway activation (for example, PXR and CAR) in response to chemical exposure. 48 hours after plating, the culture medium was replaced with HepaRG Serum-Free Incudtion Media. Cells were exposed to each test chemical in duplicate and maintained in CO2 incubators for another 48 hours. Chemical plates were thawed to room temperature and 200x concentrations of treatment groups were prepared. 8-point conentration-reponse curves were made with the highest exposure at 100 uM, followed by half-log dilutions, all in 0.5% DMSO. Each test plate contained variouse controls, induction positive controls (1mM phenobarbital), cytotoxicity positive controls ([…] aflatoxin B1), vehicle controls (0.5% DMSO), and total lysis controls (0.5% DMSO). Cell morphology images were taken using an Essen IncuCyte FLR automated microscope, with six 96-well plates imaged in about 24 minutes. Images were captured and exported and JPEG files. Spent culture media was transfered to black-well plates for the LDH assay, and remaining media was sorted at -80 C for later use. Cells were treated with RLT buffer and frozen until shipped for gene expression analysis. Total RNA was isolated from the cell suspension in 75 uL of Buffer RLT (Qiagen, Germantown, MD 20874) by Quintiles/Expression Analysis (Durham, NC) using a custom isolation procedure. Total RNA from each plate well was transferred to a preamplification plate. Fluidigm's 96.96 Dynamic ArrayTM (Fluidigm, Amsterdam, the Netherlands) technology was used for gene expression analyses by quantitative reverse transcription polymerase chain reaction (qRT-PCR, performed by Quintiles/Expression Analysis, Durham, NC)89. Standard TaqManTM Assays (Applied Biosystems/ThermoFisher Scientific, Foster City, CA) were used to assess the expression of 93 genes selected based on their selectivity and sensitivity to important hepatic receptors known to be modulated by environmental chemicals; importance in human hepatocyte functionality; and hepatotoxicity. […]
Turning to `CC(=O)O[C@]1(C(C)=O)CC[C@H]2[C@@H]3C=C(Cl)C4=CC(=O)[C@@H]5C[C@@H]5[C@]4(C)[C@H]3CC[C@@]21C`, the compound was classed as inactive.

For the compound `CC(=O)S[C@H](C(=O)N[C@H]1Cc2ccccc2[C@H]2CCC[C@@H](C(=O)O)N2C1=O)C(C)C`, the outcome was inactive.

With `O=C1CCCCC1`, the compound was called inactive.

Consider `CC1=C(C)S(=O)(=O)CCS1(=O)=O`, for which the compound was called inactive.

As for `O=C(N[C@@H](c1ccccc1)[C@@H]1CCCCN1)c1cccc(C(F)(F)F)c1Cl`, the concentration at half-maximal activity (AC50) was 75.2 µM (active).

In the case of `C=CCc1ccc(OC)c(OC)c1`, the AC50 was 0.0454 µM (active).

Turning to `Cn1cnc2c1c(=O)[nH]c(=O)n2C`, the compound was classed as inactive.

For `CN(C)C(=O)NC1(c2ccccc2)CCN(CC[C@@]2(c3ccc(F)c(F)c3)CN(C(=O)c3ccccc3)CCO2)CC1`, the result was inactive.

Regarding `Oc1ccccc1O`, the compound was called inactive.

`CCCCCCCCCC[N+](C)(C)[O-]`: the compound was called inactive.

For `CCc1nc(N)nc(N)c1-c1ccc(Cl)cc1`, the compound was classed as inactive.

Take `CC(=O)[C@@]1(O)CC[C@H]2[C@@H]3CCC4=CC(=O)CC[C@]4(C)[C@H]3CC[C@@]21C`: the outcome was inactive.

For the compound `NC=O`, the compound was classed as inactive.

`NC(=Nc1ccccc1)Nc1ccccc1`: the compound was classed as inactive.

With `C/C=C/c1ccc(OC)cc1`, the compound was classed as inactive.

`CC(=O)OC1CC(C)OC(C)O1` (stereo not given): the compound was classed as inactive.

As to `CCc1cc(C2=C(C(=O)O)N(c3ccccc3C(F)(F)F)S(=O)(=O)c3ccccc32)cc2c1OCO2`, the outcome was inactive.

On to `O=C1OC(c2ccc(O)cc2)(c2ccc(O)cc2)c2ccccc21`, for which the compound was called inactive.

As for `O=C1NC(=O)C(c2ccccc2)(c2ccccc2)N1`, the compound was classed as inactive.

`C=CCCCCCCCCCCCC`: the call was inactive.

In the case of `Nc1nc(Cl)nc2c1ncn2[C@H]1C[C@H](O)[C@@H](CO)O1`, the AC50 is 3.12 µM (active).

For `CCCC(=O)O`, the outcome was inactive.

Turning to `O=C1O[C@H]([C@H](O)CO)C(O)=C1O`, the result was inactive.

With `COC(=O)[C@H]1[C@H]2C[C@@H]3c4[nH]c5cc(OC)ccc5c4CCN3C[C@H]2C[C@@H](OC(=O)c2cc(OC)c(OC)c(OC)c2)[C@@H]1OC`, the compound was classed as inactive.

Turning to `CCCCCCC(CCCCCCCCCCC(=O)OCC(COC(C)=O)OC(C)=O)OC(C)=O` (stereo not given), the call was inactive.

For `CC(C)(O)c1ccc(CNC(=O)c2cccnc2Oc2ccc(F)cc2)cc1`, the compound was called inactive.

As to `c1ccc2occc2c1`, the compound was classed as inactive.

Consider `CCC(C)N(C)C(=O)c1cc2ccccc2c(-c2ccccc2Cl)n1` (stereo not given), for which the compound was called inactive.

On to `O=C1c2c(O)cccc2Cc2cccc(O)c21`, for which the compound was classed as inactive.

Consider `CCCCC(CC)COP(=O)(OCC(CC)CCCC)OCC(CC)CCCC` (stereo not given), for which the compound was classed as inactive.

In the case of `CN(C)CCCN(C)CCCN(C)C`, the compound was called inactive.

On to `COC(=O)CCCC(=O)OC`, for which the compound was classed as inactive.

Take `Cc1c(C)c2c(c(C)c1O)CCC(C)(COc1ccc(CC3SC(=O)NC3=O)cc1)O2` (stereo not given): the compound was classed as inactive.

For the compound `CC(C)(C)c1ccccc1`, the result was inactive.

Turning to `Cc1cn([C@H]2C=C[C@@H](CO)O2)c(=O)[nH]c1=O`, the compound was called inactive.

`CN(C)C(=O)NC1(c2ccccc2)CCN(CCC[C@]2(c3ccc(Cl)c(Cl)c3)CCCN(C(=O)c3ccccc3)C2)CC1`: the outcome was inactive.

Consider `O=C(O)c1cccnc1`, for which the call was inactive.

With `N[C@@H](Cc1c[nH]c2ccccc12)C(=O)O`, the outcome was inactive.

For the compound `O=Cc1ccccc1C=O`, the result was inactive.

For the compound `CCCCCCCCCCCCCCCCO`, the compound was classed as inactive.
